Reference: PubChem BioAssay (NCI)
Compounds without any hit were thinned out: in the full panel of roughly 79,000, 15% have a hit. Cut-off read from the data, not from the text of the source: active = growth inhibition above about 70%; inactive = the rest.

Assays:
[1] = NCI Yeast Anticancer Drug Screen. Data for the rad50 strain (AID 155);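 note: 0% = growth of vehicle-only cultures of the same strain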; conditions: S. cerevisiae rad50 strain growth inhibition; at 50.0 µM; stronger effect = higher value
Summary of the method: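 Yeast carrying a defined DNA repair defect were exposed to test compounds, and growth was compared with vehicle-treated controls to give percent inhibition.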

[2] = NCI Yeast Anticancer Drug Screen. Data for the mec2-1 strain (AID 157); conditions: S. cerevisiae mec2-1 strain, at 50.0 µM, stronger effect = higher value
Summary of the method: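 Compounds were applied to mec2-1 yeast cells. Their growth was then compared with that of vehicle-treated cultures to give growth inhibition.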

[3] = NCI Yeast Anticancer Drug Screen. Data for the sgs1 mgt1 strain (AID 161);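 note: 0% = growth of cultures given vehicle only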; conditions: S. cerevisiae sgs1 mgt1 strain, at 50.0 µM, stronger effect = higher value
Summary of the method: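 This yeast growth screen uses a strain with defined DNA-repair lesions; compound-treated growth is compared with vehicle-treated growth.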

[4] = NCI Yeast Anticancer Drug Screen. Data for the cln2 rad14 strain (AID 165);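 note: 0% = growth equal to vehicle treated cultures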; conditions: S. cerevisiae cln2 rad14 strain, at 50.0 µM, stronger effect = higher value
Summary of the method: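 Strain: cln2 rad14 yeast, altered in cell cycle control and DNA damage repair. Read-out: growth inhibition vs vehicle.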

[5] = NCI Yeast Anticancer Drug Screen. Data for the bub3 strain (AID 167); conditions: S. cerevisiae bub3 mutant strain, at 50.0 µM, stronger effect = higher value
Summary of the method: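 Compounds were applied to a genetically altered yeast strain carrying a cell-cycle control defect. Growth inhibition was scored against vehicle-treated controls.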

[6] = NCI Yeast Anticancer Drug Screen. Data for the mlh1 rad18 strain (AID 175); conditions: S. cerevisiae mlh1 rad18 strain growth inhibition; at 50.0 µM; stronger effect = higher value
Summary of the method: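 A repair-deficient yeast strain is exposed to test compound, and growth is scored relative to vehicle-treated controls.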

Measured: growth inhibition

Cc1ccc(S(=O)(=O)N/N=C/c2oc(-c3ccncc3)c(-c3ccncc3)c2[N+](=O)[O-])cc1
inactive: [1] -1.15% | [2] 10.8% | [3] 17.4% | [4] 27.8% | [5] -11.5% | [6] 17.1%

CC1(C)OC(=O)C(=CN(C2CCCCC2)C2CCCCC2)C(=O)O1
inactive: [1] -6.45% | [2] -6.6% | [3] 7% | [4] -21.2% | [5] -33.6% | [6] -13.3%

CN(C)C(=S)Nc1ccc(S(=O)(=O)N2CCCCC2)cc1
inactive: [1] -7.9% | [2] -28.4% | [3] -2.7% | [4] 1.15% | [5] -16.4% | [6] -7.85%

c1ccc(C2Nc3ccccc3NC2c2ccccc2)cc1 (stereo unspecified)
inactive: [1] 29.5% | [2] 5.75% | [3] 24.4% | [4] 20.9% | [5] 60.6% | [6] 56.8%

CCOC(=O)c1c(C)n2c3c(cccc13)CCC2
inactive: [1] 23.4% | [2] 16.9% | [3] 3.05% | [4] 61.6% | [5] 8.6% | [6] 12.8%

COC(=O)C(Cc1ccccc1)NC(=O)Cn1ccnc1[N+](=O)[O-] (stereo unspecified)
inactive: [1] 9.65% | [2] -19.6% | [3] 15.2% | [4] 7.7% | [5] -16% | [6] -3.3%

CC(=O)Nc1ccc(OC(=O)Nc2ccc(C)c(NC(=O)Oc3ccc(NC(C)=O)cc3)c2)cc1
inactive: [1] 6.35% | [2] -6.95% | [3] 6.15% | [4] 24.5% | [5] 17.2% | [6] 7.25%

[N-]=[N+]=Nc1cc(=O)n(-c2ccccc2)c2ccccc12
inactive: [1] -17.2% | [2] -22.7% | [3] -24.6% | [4] -2.8% | [5] -3.75% | [6] -22.3%

CCCCCCCCCCCCCCCCCCc1c(C)cc(C)cc1C
inactive: [1] 3.7% | [2] 23.2% | [3] 3.7% | [4] 33.3% | [5] 3.55% | [6] 4.3%

N#CC(/C(=N\NC(=O)c1ccncc1)C(=O)Nc1ccc([N+](=O)[O-])cc1[N+](=O)[O-])c1nc(-c2ccc(Br)cc2)cs1 (stereo unspecified)
inactive: [1] 0.25% | [2] -3.75% | [3] -15.1% | [4] 7.6% | [5] 12.9% | [6] -7.85%

N#CC1(C#N)C(CCl)C1(C#N)C#N
inactive: [1] 2.85% | [2] -6.95% | [3] -1.15% | [4] -15.2% | [5] -4% | [6] -8.6%

NC(=O)c1cn2ccccc2c1[N+](=O)[O-]
inactive: [1] 8.25% | [2] 27.6% | [3] 3.35% | [4] -20.2% | [5] 2.8% | [6] 5.2%

Cc1cc[c]([Sb]2([c]3ccc(C)cc3)([c]3ccc(C)cc3)[NH]c3cc(C(c4ccccc4)(c4ccccc4)c4ccccc4)cc(C(C)(C)C)c3[O]2)cc1
inactive: [1] -1.65% | [2] 14.3% | [3] 5.15% | [4] -23.6% | [5] -1.25% | [6] 11.1%

O=C1/C(=C\c2ccc(O)cc2)CCC/C1=C/c1ccc(Cl)c(Cl)c1
inactive: [1] -0.5% | [2] 27.4% | [3] 7.15% | [4] 35.5% | [5] -4.85% | [6] 24.6%

COC(=O)c1c2c(cc3c1CC1(C3)Cc3ccc4c(c3C1=O)CCC4)CCC2 (stereo unspecified)
inactive: [1] 12.5% | [2] 14.4% | [3] -7.35% | [4] -13.8% | [5] -21.1% | [6] -86%

c1ccc(COC2COC(OCc3ccccc3)C(OCc3ccccc3)C2OCc2ccccc2)cc1 (stereo unspecified)
inactive: [1] 1.05% | [2] -3.45% | [3] 3.4% | [4] -36.4% | [5] 12.4% | [6] -3.3%

COCC(=O)C(C(C)=O)C(c1ccc2c(c1)OCO2)C(C(C)=O)C(=O)COC (stereo unspecified)
inactive: [1] -40.5% | [2] -8.25% | [3] -18.9% | [4] -39.5% | [5] -5.75% | [6] -2.6%

CC(Sc1ncnc2[nH]ncc12)C(N)=O (stereo unspecified)
inactive: [1] -22.5% | [2] -16.4% | [3] -18.4% | [4] -6.6% | [5] 5% | [6] 0.95%

COc1cccc(N2C(=O)C3c4[nH]c5ccccc5c4C4CCCC4C3C2=O)c1 (stereo unspecified)
inactive: [1] -36.5% | [2] -47.4% | [3] -20.8% | [4] -8.15% | [5] -50% | [6] -22.4%

CCN(CC)c1ccc(N=C2C=C(C(=O)Nc3ccccc3)C(=O)c3ccccc32)cc1
inactive: [1] -10.9% | [2] -40.3% | [3] -14.4% | [4] 6.25% | [5] -3.9% | [6] -21.4%

C[C@@H]1CC[C@@]2(C)C(C(=O)O)=CCCC2[C@@]1(C)CC(=O)c1ccoc1 (stereo partly specified)
inactive: [1] -11.9% | [2] -8.55% | [3] -36.1% | [4] -17.1% | [5] -42.5% | [6] -35.2%
